# “And” between values parts separate entries of the source, which are not always exact repeats. Identical values can stand only once. The source made the active and inactive calls.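 The calls were made as follows, unless noted: active = z-score of at least 1.8 in each of two replicates, scored against plate mean and spread of sample wells; inactive = the rest.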
# What was measured:
# [1] = biological target: NAD(+) hydrolase SARM1 (Homo sapiens) (UniProt Q6SZW1); assay: blocking NAD cleavage by SARM1 SAM-TIR – cell lysate, NAD-Glo luminescence (AID 1508614;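 active = compound whose remaining NAD level is above about 45 nM, limit read from the data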;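 also: higher remaining NAD means stronger inhibition of SARM1 NADase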); details: SAM-TIR HEK293T lysate NADase, at 1 µM, stronger effect = higher value
# Chain of NAD(+) hydrolase SARM1 (Homo sapiens) (Q6SZW1 whole entry, looked up): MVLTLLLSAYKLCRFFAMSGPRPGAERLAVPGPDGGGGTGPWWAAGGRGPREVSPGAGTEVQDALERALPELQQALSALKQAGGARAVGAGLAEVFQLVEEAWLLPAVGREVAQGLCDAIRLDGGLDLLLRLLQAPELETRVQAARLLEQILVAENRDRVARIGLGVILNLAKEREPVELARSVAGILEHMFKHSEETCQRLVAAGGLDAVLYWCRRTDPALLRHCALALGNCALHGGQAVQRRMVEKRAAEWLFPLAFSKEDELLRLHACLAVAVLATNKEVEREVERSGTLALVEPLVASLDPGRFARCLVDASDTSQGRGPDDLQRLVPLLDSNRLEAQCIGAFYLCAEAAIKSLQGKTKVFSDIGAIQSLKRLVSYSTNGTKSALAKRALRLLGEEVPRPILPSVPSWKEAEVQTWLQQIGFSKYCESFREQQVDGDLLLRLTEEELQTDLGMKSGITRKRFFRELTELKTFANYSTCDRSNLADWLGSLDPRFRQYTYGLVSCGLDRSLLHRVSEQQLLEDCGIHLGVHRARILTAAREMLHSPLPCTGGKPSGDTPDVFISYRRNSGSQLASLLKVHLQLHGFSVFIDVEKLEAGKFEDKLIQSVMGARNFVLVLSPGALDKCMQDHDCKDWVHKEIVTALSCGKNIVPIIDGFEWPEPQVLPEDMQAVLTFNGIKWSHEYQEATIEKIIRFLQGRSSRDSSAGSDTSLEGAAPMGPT
# [2] = galactose survival enhancers in mitochondrial complex I cybrids – cell-based, galactose medium, ATP luminescence, primary screen (AID 1645843); details: complex I mutant cybrid cells, 72 h, stronger effect = higher value;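 also: positive z means more ATP and so rescue of galactose-driven cybrid death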
# F380Y = assay: BK channel mutant inhibitors and activators – cell-based, U2OS BacMam, thallium flux, beta subunits, selectivity assay, profiling panel (AID 1259406;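 active = thallium flux through the channel raised or lowered by more than 3 SD from vehicle-only wells, actives on both sides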;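 also: initial slope of Thallos dye fluorescence rise after thallium is added; log ratio against the mean of 0.3% DMSO vehicle wells on the same plate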); details: U2OS BacMam BK variants, at 30 µM
# F380Y/beta1 = assay: as above; details: U2OS BacMam BK variants, at 30 µM
# [3] = growth inhibition, single agent or in combination, cell-based, chromothripsis tumors, cisplatin or BGB combos (AID 1671449; in the data active = inhibition above about 80%;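 also: cells exposed for 96 hours; 0% = vehicle DMSO and 100% = killing by high DMSO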); details: LFS_MB_P medulloblastoma cells
# [4] = growth inhibition, single agent and combos, cell-based, chromothripsis tumors, cisplatin or BGB combos (AID 1671450; in the data active = inhibition above about 80%;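 also: cells exposed to compound for four days; 0% = vehicle DMSO and 100% = cell killing by high DMSO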); details: HDN33 neuroblastoma cells, stronger effect = higher value
# [5] = growth inhibition, single agents and combos, ICB984, cell-based, cisplatin or BGB combos, synergistic combos for chromothripsis tumors (AID 1671451; call rule not given here;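 also: cells exposed for 96 hours before readout; 0% = vehicle DMSO and 100% = killing by high DMSO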); details: ICB984 medulloblastoma cells, drug combinations, stronger effect = higher value
# [6] = growth inhibition, single agents and combos, LFS_MB_1R, cell-based, cisplatin or BGB combos, synergistic combos for chromothripsis tumors (AID 1671452; in the data active = inhibition above about 80%;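 also: cells exposed for 96 hours before readout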); details: LFS_MB_1R medulloblastoma cells, stronger effect = higher value
# [7] = growth inhibition, single agents and combos, HTB85, cell-based, BGB or cisplatin IC20 combos, synergistic combos for chromothripsis tumors (AID 1671453; in the data active = inhibition above about 80%;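 also: cells exposed for 96 hours before readout; 0% = vehicle DMSO and 100% = high DMSO killing control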); details: HTB85 osteosarcoma cells, drug combinations, stronger effect = higher value
# [8] = growth inhibition, single agents and combos, CRL2098, cell-based, BGB or cisplatin IC20 combos, synergistic combos for chromothripsis tumors (AID 1671454; in the data active = inhibition above about 80%;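 also: cells exposed for 96 h before readout; 0% = vehicle DMSO and 100% = killing by high DMSO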); details: CRL2098 osteosarcoma cells, drug combinations, stronger effect = higher value
# [9] = growth inhibition, single agents and combos, HD-MB03, cell-based, BGB or cisplatin IC20 combos, synergistic combos for chromothripsis tumors (AID 1671455; in the data active = inhibition above about 83%;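 also: 0% = vehicle DMSO and 100% = high DMSO as cytotoxic control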); details: HD-MB03 medulloblastoma cells, stronger effect = higher value
# [10] = growth inhibition, single agents and combos, UWB1.289, cell-based, BGB or cisplatin combos, synergistic combos for chromothripsis tumors (AID 1671456; in the data active = inhibition above about 80%;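 also: cells exposed to compound for four days; 0% = vehicle DMSO and 100% = killing by high DMSO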); details: UWB1.289 ovarian carcinoma cells, stronger effect = higher value
# [11] = growth inhibition, single agents and combos, LFS_MB_2R, cell-based, cisplatin combos, synergistic combos for chromothripsis tumors (AID 1671457; in the data active = inhibition above about 80%;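 also: cells exposed to compound for four days before readout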); details: LFS_MB_2R medulloblastoma cells, stronger effect = higher value
# [12] = growth inhibition, MDA-MB-436, cell-based, BGB or cisplatin combos, synergistic combos for chromothripsis tumors (AID 1671458; call rule not given here;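 also: cells exposed for 96 hours; 0% = vehicle DMSO and 100% = killing by high DMSO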); details: MDA-MB-436 breast carcinoma growth inhibition, drug combinations, stronger effect = higher value
# [13] = UWB1.289_BRCA1 ovarian cancer growth, cell-based, BGB or cisplatin combinations (AID 1671459; in the data active = inhibition above about 80%); details: UWB1.289 BRCA1 ovarian carcinoma, drug combinations, stronger effect = higher value
# [14] = drug combination toxicity in non-malignant astrocytes – cell-based, BGB or cisplatin IC20 combos, cytotoxicity control for chromothriptic childhood tumor combination screen (AID 1671460; in the data active = inhibition above about 80%;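 also: cells exposed to compounds for 96 hours before viability readout; 0% = vehicle and 100% = killing control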); details: Human astrocytes, viability inhibition, drug combinations, at 0.5 µM, stronger effect = higher value
# [15] = BT084 cell growth, single and combined drugs, ICGC_MB145, cisplatin and BGB IC40 combos (AID 1671461; in the data active = inhibition above about 80%;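 also: cells exposed to drugs for 96 hours; 0% = vehicle DMSO and 100% = high DMSO full killing control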); details: BT084 medulloblastoma cells, drug combinations, stronger effect = higher value
# [16] = RCMB18 cell growth, single agent and combined, cisplatin and BGB IC40 combos (AID 1671462; in the data active = inhibition above about 80%;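 also: cells exposed to compound for four days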); details: RCMB18 medulloblastoma cells, stronger effect = higher value
# [17] = CRL1545 cell growth, single agent and combined, cisplatin and BGB IC20 combos (AID 1671464; in the data active = inhibition above about 80%;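 also: cells exposed to compound for 96 hours before readout; 0% = vehicle DMSO and 100% = high DMSO killing control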); details: CRL1545 osteosarcoma cells, stronger effect = higher value
# [18] = measured here: combination with BGB IC40, at 0.05 µM
# [19] = measured here: with BGB IC20 combination, at 0.5 µM
# [20] = measured here: with cisplatin IC20 combination, at 0.5 µM
# [21] = measured here: combination with cisplatin, at 0.5 µM
# [22] = measured here: combination with cisplatin, at 5 µM
compound,measurement,setting,value
CN1[C@@H]2CC[C@H]1CC(OC(=O)c1c[nH]c3ccccc13)C2 (some centres undefined),remaining NAD,[1],10 nM (inactive)
same,z-score,[2],-0.025 (inactive) and 0.755 (inactive)
same,log fold change Tl+ flux,F380Y,0.0406 (inactive)
same,log fold change Tl+ flux,F380Y/beta1,0.0426 (inactive)
CCN(CC)CC1CCCCN1CC(=O)N1c2ccccc2C(=O)Nc2cccnc21 (centres undefined),z-score,[2],0.18 (inactive) and -0.135 (inactive)
same,log fold change Tl+ flux,F380Y,-0.00678 (inactive)
same,log fold change Tl+ flux,F380Y/beta1,0.0276 (inactive)
CC(C)(C#N)c1cc(Cn2cncn2)cc(C(C)(C)C#N)c1,remaining NAD,[1],10 nM (inactive)
same,z-score,[2],0.695 (inactive) and 0.735 (inactive)
same,log fold change Tl+ flux,F380Y,0.0287 (inactive)
same,log fold change Tl+ flux,F380Y/beta1,0.000378 (inactive)
NS(=O)(=O)Cc1noc2ccccc12,z-score,[2],1.1 (inactive) and -0.005 (inactive) and 0.465 (inactive)
same,log fold change Tl+ flux,F380Y,0.00455 (inactive)
same,log fold change Tl+ flux,F380Y/beta1,-0.0156 (inactive)
CN(CCOc1ccc(NS(C)(=O)=O)cc1)CCc1ccc(NS(C)(=O)=O)cc1,z-score,[2],0.355 (inactive) and 0.06 (inactive) and 0.77 (inactive)
same,log fold change Tl+ flux,F380Y,0.0506 (inactive)
same,log fold change Tl+ flux,F380Y/beta1,0.0264 (inactive)
Cc1ccnc2c1NC(=O)c1cccnc1N2C1CC1,remaining NAD,[1],10 nM (inactive)
same,z-score,[2],0.47 (inactive)
same,inhibition,"[3]; at 0.5 µM, stronger effect = higher value",65.5% (inactive)
same,inhibition,"[3]; measured here: combination with BGB IC20, at 0.005 µM",-14.8%
same,inhibition,"[3]; measured here: combination with BGB IC40, at 0.005 µM",-23.6%
same,inhibition,[3]; [18],-7.3%
same,inhibition,"[3]; measured here: combination with cisplatin, at 0.5 µM, stronger effect = higher value",96.2%
same,inhibition,"[3]; measured here: combination with cisplatin, at 5 µM, stronger effect = higher value",-8.68%
same,inhibition,"[4]; BGB combo, at 5 µM",-9.4%
same,inhibition,[4]; at 0.5 µM,-11.8% (inactive)
same,inhibition,"[4]; cisplatin combo, at 5 µM",24.4%
same,inhibition,[4]; [19],-18.3%
same,inhibition,[4]; [20],0.871%
same,inhibition,"[4]; single agent, at 5 µM",-21.1%
same,inhibition,"[5]; BGB IC20 combo, at 0.005 µM",7.31%
same,inhibition,"[5]; BGB IC40 combo, at 0.005 µM",-7.13%
same,inhibition,"[5]; BGB IC40 combo, at 0.05 µM",-20.9%
same,inhibition,[5]; at 0.5 µM,-20.4% (inactive)
same,inhibition,"[5]; cisplatin combo, at 0.05 µM",-24.3%
same,inhibition,"[5]; cisplatin combo, at 0.5 µM",-22.4%
same,inhibition,"[5]; cisplatin combo, at 5 µM",-11%
same,inhibition,"[5]; measured here: 5 uM single agent, at 5 µM",-28.4%
same,inhibition,[6]; at 0.5 µM,-9.83% (inactive)
same,inhibition,[6]; [18],-16.2%
same,inhibition,[6]; [21],15.1%
same,inhibition,[6]; [22],29.5%
same,inhibition,[7]; at 0.5 µM,-11.8% (inactive)
same,inhibition,"[7]; measured here: with BGB IC20, at 0.5 µM",-22.9%
same,inhibition,"[7]; measured here: with BGB IC20, at 5 µM",53.6%
same,inhibition,"[7]; measured here: with cisplatin IC20, at 0.5 µM",-9.99%
same,inhibition,"[7]; measured here: with cisplatin IC20, at 5 µM",-37.2%
same,inhibition,"[7]; single agent, at 5 µM",-7.51%
same,inhibition,[8]; at 0.5 µM,-33.2% (inactive)
same,inhibition,"[8]; measured here: combination with BGB at IC20, at 0.5 µM",-9.42%
same,inhibition,"[8]; measured here: combination with cisplatin at IC20, at 0.5 µM",-39.8%
same,inhibition,[9]; at 0.5 µM,-18.2% (inactive)
same,inhibition,"[9]; measured here: combo with BGB at IC20, at 0.5 µM",-13%
same,inhibition,"[9]; measured here: combo with cisplatin at IC20, at 0.5 µM",-23.9%
same,inhibition,[10]; at 0.5 µM,-0.21% (inactive)
same,inhibition,"[10]; measured here: inhibition with BGB combination, at 0.05 µM",-23.1%
same,inhibition,"[10]; measured here: inhibition with cisplatin combination, at 0.05 µM",-13.9%
same,inhibition,[11]; at 0.5 µM,-7.48% (inactive)
same,inhibition,[11]; [21],3.86%
same,inhibition,[11]; [22],-37.6%
same,inhibition,[12]; at 0.5 µM,-22.8% (inactive)
same,inhibition,"[12]; measured here: BGB combination, at 0.5 µM",-19.7%
same,inhibition,"[12]; measured here: BGB combination, at 5 µM",-27%
same,inhibition,"[12]; measured here: cisplatin combination, at 0.5 µM",-29.5%
same,inhibition,"[12]; measured here: cisplatin combination, at 5 µM",-14.1%
same,inhibition,"[13]; BGB combination, concentration series, at 5 µM",-12.7%
same,inhibition,[13]; at 0.5 µM,-12.9% (inactive)
same,inhibition,"[13]; cisplatin combination, concentration series, at 5 µM",-3.3%
same,inhibition,[14],-5.51% (inactive)
same,inhibition,[14]; measured here: combo with BGB IC20,-5.33%
same,inhibition,[14]; measured here: combo with cisplatin IC20,4.46%
same,inhibition,[15]; at 0.5 µM,-28.8% (inactive)
same,inhibition,"[15]; cisplatin combination, at 0.5 µM",-7.59%
same,inhibition,"[15]; cisplatin combination, at 5 µM",-3.69%
same,inhibition,"[15]; measured here: BGB IC40 combination 0.05 uM, at 0.05 µM",-12.5%
same,inhibition,"[15]; single agent, at 5 µM",-22.7%
same,inhibition,[16]; at 0.5 µM,-8.82% (inactive)
same,inhibition,"[16]; cisplatin combo, at 5 µM",24.6%
same,inhibition,"[16]; measured here: BGB IC40 combination, at 0.05 µM",-2.75%
same,inhibition,[16]; [21],5.5%
same,inhibition,"[16]; single agent, at 5 µM",-19.9%
same,inhibition,[17]; at 0.5 µM,-10.3% (inactive)
same,inhibition,[17]; [19],-9.73%
same,inhibition,[17]; [20],-13%
same,inhibition,"[17]; single agent, at 0.05 µM",-39.8%
same,inhibition,"[17]; single agent, at 5 µM",1.39%
same,log fold change Tl+ flux,F380Y,-0.00202 (inactive)
same,log fold change Tl+ flux,F380Y/beta1,0.0188 (inactive)

# Source: PubChem BioAssay
